Records with an inconclusive call do not appear. Entries that show only a call come without a potency. Active and inactive are the calls of the source. Calls come from the whole dose curve; as a rule, active = well fitted activation curve with a large enough effect; inconclusive = small, poorly fitted or top-dose-only effect; inactive = flat fitted curve, though single readings scatter.
Potency is the fitted concentration of half-maximal effect.

This test can be described thus: qHTS for Inhibitors of Cell Surface uPA Generation: FP59 Counterscreen for Cherry-picked Compounds. To be noted: FP59 anthrax toxin cytotoxicity counterscreen, cells; series mostly up to 115 µM. Background: In qHTS, concentration-response curves come from the screen itself.
For the compound `COc1ccc([C@@H]2[C@@H]3C(=O)N(C(C)(C)C)C(=O)[C@@H]3[C@]3(C)C(=O)N(c4cccc(Cl)c4)C(=O)N23)cc1`, the Potency entry was “inactive”.

For the compound `Cc1cc(=O)[nH]c2c(C)cc(S(=O)(=O)Nc3ccc(O)cc3)cc12`, the Potency result is “inactive”.

Regarding `CN(c1ccccc1)S(=O)(=O)c1ccc(C(=O)Nc2nnc(C3CC3)o2)cc1`, the Potency result is “inactive”.

On to `CCCCNC(=O)C1CCN(S(=O)(=O)c2c(C)noc2/C=C\c2ccc(OC)cc2)CC1`, for which the Potency result is “inactive”.

As for `CCNC(=S)NNC(=O)C(c1ccccc1)c1ccccc1`, the Potency entry was “inactive”.

Consider `C=CC(=O)N1C/C(=C/c2ccccc2)C(=O)/C(=C\c2ccccc2)C1`, for which the Potency is 13.1 µM (active).

For `Cc1ccccc1N1C(=O)C(Cc2ccc(F)cc2)S/C1=C(\C#N)C(N)=O` (centres undefined), the Potency entry is “inactive”.

Turning to `O=C(CN1CCOC1=O)N1CCCC(Nc2ccc(F)c(F)c2)C1` (centres undefined), the Potency result was “inactive”.

Turning to `COc1ccc(CNCCC2(C(C)C)CCOC(C)(C)C2)cc1` (centres undefined), the Potency result is “inactive”.

In the case of `CCC(=O)Nc1nc(-c2cc([N+](=O)[O-])cs2)cs1`, the Potency result is “inactive”.

On to `Cc1ccc(NC(=O)CC2OC(=O)c3ccccc32)cc1S(=O)(=O)N1CCOCC1` (centres undefined), for which the Potency result is “inactive”.

For `COc1cc(NC(=S)NCCc2ccc(S(N)(=O)=O)cc2)c(OC)cc1Cl`, the Potency entry is “inactive”.

For the compound `CCOC(=O)C1(CCOc2ccccc2)CCN(Cc2ccc(O)c(OC)c2)CC1`, the Potency result is “inactive”.

In the case of `COC(=O)[C@]1(Cc2ccccc2)N[C@H](CN(C)C(=O)c2ccccc2)[C@@H]2C(=O)N(Cc3ccccc3)C(=O)[C@@H]21`, the Potency result is “inactive”.

On to `CC1(C)CC(CCC(=O)NC(=S)Nc2ccccc2Cl)C(=O)O1` (centres undefined), for which the Potency entry was “inactive”.

In the case of `CCN(C(=O)CSc1ncnc2sccc12)c1c(N)n(Cc2ccccc2)c(=O)[nH]c1=O`, the Potency result is “inactive”.

In the case of `Cc1ccccc1S(=O)Cc1ccc(C(=O)N2CCN(C(=O)c3ccco3)CC2)o1` (centres undefined), the Potency entry is “inactive”.

As to `COc1cc(F)ccc1S(=O)(=O)n1c(C)nc2ccccc21`, the Potency result is “inactive”.

On to `COc1ccc(NS(=O)(=O)c2cc(NS(=O)(=O)c3cc(C(=O)O)ccc3OC)ccc2C)cc1`, for which the Potency entry was “inactive”.

Consider `CC1(C)C([N+](=O)[O-])C(c2ccc(F)cc2)NC(c2ccc(F)cc2)C1[N+](=O)[O-]` (centres undefined), for which the Potency result was “inactive”.

Take `CC(C)Cn1cnc2c1c(=O)[nH]c(=O)n2Cc1ccccc1`: the Potency entry was “inactive”.

Consider `CC(C)CN(C(=O)CN1CCC(C)CC1)c1c(N)n(CC(C)C)c(=O)[nH]c1=O`, for which the Potency result is “inactive”.

Take `O=C(NCCCN1CCCC1=O)c1cccc(Oc2ccccc2)c1`: the Potency result was “inactive”.

With `CCN(CC)C(=O)Cn1cc(/C=C(\C#N)C(=O)NC2CC2)c2ccccc21`, the Potency result was “inactive”.

`Cc1ccc2nc(-c3ccncc3)cc(C(=O)NCCc3ccc(F)cc3)c2c1`: the Potency result was “inactive”.

Take `Cc1cc(C)cc(NC(=O)C(OC(=O)c2ccc(O)cc2)c2ccccc2)c1` (centres undefined): the Potency entry was “inactive”.

For the compound `O=C(CN1CCN(Cc2ccc(Cl)cc2)C1=O)NCc1cccs1`, the Potency entry was “inactive”.

Turning to `CCOC(=O)C1CCN(C(=O)COC(=O)c2c(C)c(CC)nc3ccccc23)CC1`, the Potency entry was “inactive”.

Consider `O=C(/C=C/c1ccc(O)c(O)c1)O[C@@H]1C[C@](O)(C(=O)O)C[C@@H](O)[C@H]1O`, for which the Potency result is “inactive”.

On to `COc1cccc(NC(=O)CN(C)C(=O)c2csc3c2CCCC3)c1`, for which the Potency result was “inactive”.

With `CCCn1c(N)c(C(=O)CSc2nnc(C3CC3)n2Cc2ccccc2)c(=O)[nH]c1=O`, the Potency entry was “inactive”.

`COc1ccc(N2CC(C(=O)Nc3nnc(SCCC4OCCO4)s3)CC2=O)cc1` (centres undefined): the Potency result is “inactive”.

For the compound `CCCN1CCN(C2CCCCC2NS(=O)(=O)c2ccc(Cl)cc2)CC1` (centres undefined), the Potency result is “inactive”.

Turning to `CN(CC(=O)N(C)CC(=O)Nc1c(Cl)cccc1Cl)Cc1ccccc1F`, the Potency result is “inactive”.

Take `CCCn1nnc(NC(=S)NC(=O)c2ccccc2OC)n1`: the Potency entry was “inactive”.

In the case of `COc1ccc(-c2sc3ccccc3c2C#CCO)cc1`, the Potency entry was “inactive”.

With `Cn1nc(N2CCN(S(=O)(=O)c3ccccc3)CC2)c(=O)n(C)c1=O`, the Potency entry is “inactive”.

Take `O=C(COC(=O)c1ccc2ncsc2c1)NCc1cccc(Cl)c1`: the Potency result was “inactive”.

`COc1ccc(CN2CCNC(=O)C2CC(=O)NCC2CCOCC2)cc1C` (centres undefined): the Potency result was “inactive”.

The values above are taken from PubChem BioAssay AID720517 (National Center for Advancing Translational Sciences (NCATS), 2013).
